These results are taken from PubChem BioAssay.

Records with an inconclusive call do not appear. The source made the active and inactive calls.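 How the source made its calls, unless noted: active means cell viability at or below a set limit in both duplicate runs, the limit being the all-compound median minus 4 SD (cut at about 23% in these data, passing the limit was not always enough); inconclusive means no clear call, values can overlap the other calls; inactive means the rest.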

A short description of the first assay: growth suppression of beta-catenin knockout HCT116, pilot screen, human colon tumor cells (AID 823).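 Further: 0% = wells killed by 20 µM Hyamine and 100% = untreated DMSO cell wells.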 Conditions: CellTiter-Glo, 60 h, at 10 µM, hits give low values.
`Cc1ncc(CO)c2cc(S(=O)(=O)c3ccc(F)cc3)c(=O)oc12`: the viability is 104% (inactive).
Still for that read-out and setting: then `CCC(SCC(=O)OC)C(=O)Nc1nnc(C(C)C)s1` (stereo not drawn), with 98.8% (inactive); and `C=CCOC(=O)C1=C(C)NC(C)=C(C(=O)OCC=C)C1c1ccc(O)cc1`, with 78.1% (inactive).
Consider `CC(=O)c1ccc(OCC(O)CN2CCOCC2)cc1` (stereo not drawn), for which the viability is 103% (inactive).
Still for that read-out and setting: then `CCOc1cc(-c2nc(-c3ccncc3)no2)cc(OCC)c1OCC`, with 60.1% (inactive); and `O=C1CC(c2cccs2)CC(O)=C1C=NCCN1CCNCC1` (stereo not drawn), with 98.9% (inactive).
The same measure, in the same setting: the same measure for `OC(COc1ccc2ccccc2c1)CN1CCN(c2ccc(F)cc2)CC1` (stereo not drawn): 81.7% (inactive).
The same measure, in the same setting: the same measure for `O=C(Nc1ccc(SC(F)F)cc1)C1=COCCO1`: 93.8% (inactive); for `COc1ccc(NS(=O)(=O)c2ccc3c(c2)oc(=O)n3C)c(OC)c1`: 104% (inactive); for `COc1ccccc1C1CC(=O)NC(SCC(=O)Nc2ccccc2)=C1C#N` (stereo not drawn): 93.2% (inactive).
For the compound `CC(=O)Nc1ccccc1NC(=O)C(F)(F)F`, the viability was 101% (inactive).
On the same count and under the same terms, then `CCOC(=O)C1=C(C)S/C(=C\N(C)C)C1=O`, with 98.6% (inactive).
On the same count and under the same terms, the same measure for `Cc1ccc(-n2nnc3c(=O)n(CC(=O)NCc4ccco4)cnc32)cc1`: 67.6% (inactive); for `O=C(Cn1c(=O)sc2ccccc21)N1CCOCC1`: 95.5% (inactive).
The same measure, in the same setting: the same measure for `CCOCCOC(=O)C1=C(C)NC2=C(C(=O)CC(c3cccs3)C2)C1c1ccsc1` (stereo not drawn): 93.5% (inactive); for `CC1CC(C)CN(CCCNC(=O)Cn2ncc3c(=O)oc4ccccc4c32)C1` (stereo not drawn): 99% (inactive); for `CCC(C#CCN1CCCCC1)(CC)OCCC#N`: 102% (inactive).
Regarding `CC1CCCCC1NC(=O)c1ccc(CNc2c(N3CCCC3)c(=O)c2=O)cc1` (stereo not drawn), the viability is 96.7% (inactive).
For `Cc1ccc(-c2nc3cccnc3o2)cc1NC(=O)COc1ccc(Cl)cc1C`, the viability is 17.5% (active).
Same read-out and setting: the same measure for `CCCCCn1c(=O)[nH]c2c(c1=O)CCC2`: 101% (inactive).
Take `CCN(c1ccccc1)c1cc(C)nc2nc(C)nn12`: the viability is 106% (inactive).
For `COc1ccc(C(=O)c2cnc(C(C)C)n2C)cc1`, the viability is 98.2% (inactive).
On the same count and under the same terms, the same measure for `O=C1C(C=NCc2ccco2)=C(O)c2ccccc21`: 82.1% (inactive).
As to `C=CCn1cc(C(=O)NCCCOC)c(=O)c2cc(S(=O)(=O)N3CCC(C)CC3)ccc21`, the viability is 96.7% (inactive).
On the same count and under the same terms, the same measure for `NC(=O)c1oc2ccccc2c1NC(=O)CCc1ccccc1`: 96.8% (inactive); for `CCCSc1nc2c(c(=O)n1CC)SC(C)C2` (stereo not drawn): 105% (inactive); for `CCOC(=O)Cn1c(=O)oc2cc(S(=O)(=O)Nc3ccc(F)cc3)ccc21`: 96.7% (inactive).
Same read-out and setting: the same measure for `COc1ccc(CCNC(=O)CSc2nnnn2-c2ccccc2)cc1`: 94.7% (inactive).
Still for that read-out and setting: the same measure for `CCn1cc(C2=NC(C(C)C)CO2)c2ccccc21` (stereo not drawn): 99.2% (inactive); for `O=C(Cn1cnc2c(cnn2-c2ccccc2)c1=O)N1CCOCC1`: 101% (inactive).
Consider `COc1ccc(N(CC(=O)Nc2ccc3c(c2)OCCO3)S(=O)(=O)c2c(C)nn(C)c2C)cc1`, for which the viability is 99.4% (inactive).
Still for that read-out and setting: then `COC(=O)C1=C(C)N(C)C(C)=C(C(=O)OC)C1c1ccsc1`, with 91.4% (inactive).
Still for that read-out and setting: then `O=c1c2c3c(sc2nc2n1CCCCC2)CCCC3`, with 90.4% (inactive); and `CCN=C(NCC)SC1CC(=O)N(c2cccc(OC)c2)C1=O` (stereo not drawn), with 101% (inactive); and `CCOC(=O)N1CCN(C(=O)c2cc3cc(Br)ccc3oc2=O)CC1`, with 94.9% (inactive).
Take `Cc1cc(NC(=O)C2CC(c3ccc(F)cc3)=NO2)no1` (stereo not drawn): the viability is 101% (inactive).
On the same count and under the same terms, then `Cc1nnc(NC(=O)CSc2nnc(Cc3cccn3C)n2-c2cccc(C(F)(F)F)c2)s1`, with 98.8% (inactive).
Same read-out and setting: then `O=C(c1cncc(Br)c1)N1CCN(c2ccc(N3CCOCC3)nn2)CC1`, with 98.1% (inactive).
The same measure, in the same setting: then `Cc1nnc2ccc(N3CCN(C(=O)c4ccccc4)CC3)nn12`, with 98.9% (inactive).

A short description of a further assay: growth suppression of PTEN-deleted HCT116, pilot screen, cell-based, HCT116 clonal line, CellTiter-Glo (AID 824;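 active means viability at or below 27.92% in each of two runs, the all-compound median minus 4 SD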;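 further: 0% = 20 µM Hyamine control and 100% = vehicle cell control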). Particulars: 60 h, at 10 µM, hits give low values.
With `Cc1ncc(CO)c2cc(S(=O)(=O)c3ccc(F)cc3)c(=O)oc12`, the viability is 96.7% (inactive).
Same read-out and setting: the same measure for `CCC(SCC(=O)OC)C(=O)Nc1nnc(C(C)C)s1` (stereo not drawn): 98.1% (inactive); for `C=CCOC(=O)C1=C(C)NC(C)=C(C(=O)OCC=C)C1c1ccc(O)cc1`: 71% (inactive); for `CC(=O)c1ccc(OCC(O)CN2CCOCC2)cc1` (stereo not drawn): 90.7% (inactive).
The same measure, in the same setting: then `CCOc1cc(-c2nc(-c3ccncc3)no2)cc(OCC)c1OCC`, with 65% (inactive).
On the same count and under the same terms, the same measure for `O=C1CC(c2cccs2)CC(O)=C1C=NCCN1CCNCC1` (stereo not drawn): 97.2% (inactive).
With `OC(COc1ccc2ccccc2c1)CN1CCN(c2ccc(F)cc2)CC1` (stereo not drawn), the viability is 84.4% (inactive).
Same read-out and setting: then `O=C(Nc1ccc(SC(F)F)cc1)C1=COCCO1`, with 90.1% (inactive); and `COc1ccc(NS(=O)(=O)c2ccc3c(c2)oc(=O)n3C)c(OC)c1`, with 91.5% (inactive).
On the same count and under the same terms, the same measure for `COc1ccccc1C1CC(=O)NC(SCC(=O)Nc2ccccc2)=C1C#N` (stereo not drawn): 88.2% (inactive); for `CC(=O)Nc1ccccc1NC(=O)C(F)(F)F`: 108% (inactive).
The same measure, in the same setting: the same measure for `CCOC(=O)C1=C(C)S/C(=C\N(C)C)C1=O`: 90.3% (inactive); for `Cc1ccc(-n2nnc3c(=O)n(CC(=O)NCc4ccco4)cnc32)cc1`: 63.4% (inactive).
With `O=C(Cn1c(=O)sc2ccccc21)N1CCOCC1`, the viability is 102% (inactive).
Turning to `CCOCCOC(=O)C1=C(C)NC2=C(C(=O)CC(c3cccs3)C2)C1c1ccsc1` (stereo not drawn), the viability was 89.2% (inactive).
The same measure, in the same setting: the same measure for `CC1CC(C)CN(CCCNC(=O)Cn2ncc3c(=O)oc4ccccc4c32)C1` (stereo not drawn): 101% (inactive).
Consider `CCC(C#CCN1CCCCC1)(CC)OCCC#N`, for which the viability was 97.6% (inactive).
On the same count and under the same terms, the same measure for `CC1CCCCC1NC(=O)c1ccc(CNc2c(N3CCCC3)c(=O)c2=O)cc1` (stereo not drawn): 90.8% (inactive); for `Cc1ccc(-c2nc3cccnc3o2)cc1NC(=O)COc1ccc(Cl)cc1C`: 4.66% (active); for `CCCCCn1c(=O)[nH]c2c(c1=O)CCC2`: 100% (inactive).
Still for that read-out and setting: then `CCN(c1ccccc1)c1cc(C)nc2nc(C)nn12`, with 96.7% (inactive); and `COc1ccc(C(=O)c2cnc(C(C)C)n2C)cc1`, with 90.2% (inactive).
On to `O=C1C(C=NCc2ccco2)=C(O)c2ccccc21`, for which the viability was 89.9% (inactive).
The same measure, in the same setting: the same measure for `C=CCn1cc(C(=O)NCCCOC)c(=O)c2cc(S(=O)(=O)N3CCC(C)CC3)ccc21`: 87% (inactive).
On the same count and under the same terms, then `NC(=O)c1oc2ccccc2c1NC(=O)CCc1ccccc1`, with 97.2% (inactive).
The same measure, in the same setting: then `CCCSc1nc2c(c(=O)n1CC)SC(C)C2` (stereo not drawn), with 88.5% (inactive); and `CCOC(=O)Cn1c(=O)oc2cc(S(=O)(=O)Nc3ccc(F)cc3)ccc21`, with 106% (inactive).
`COc1ccc(CCNC(=O)CSc2nnnn2-c2ccccc2)cc1`: the viability was 88.8% (inactive).
On to `CCn1cc(C2=NC(C(C)C)CO2)c2ccccc21` (stereo not drawn), for which the viability was 95.9% (inactive).
With `O=C(Cn1cnc2c(cnn2-c2ccccc2)c1=O)N1CCOCC1`, the viability was 102% (inactive).
The same measure, in the same setting: then `COc1ccc(N(CC(=O)Nc2ccc3c(c2)OCCO3)S(=O)(=O)c2c(C)nn(C)c2C)cc1`, with 95.9% (inactive); and `COC(=O)C1=C(C)N(C)C(C)=C(C(=O)OC)C1c1ccsc1`, with 87.8% (inactive).
The same measure, in the same setting: the same measure for `O=c1c2c3c(sc2nc2n1CCCCC2)CCCC3`: 85.6% (inactive).
Consider `CCN=C(NCC)SC1CC(=O)N(c2cccc(OC)c2)C1=O` (stereo not drawn), for which the viability is 94.6% (inactive).
On to `CCOC(=O)N1CCN(C(=O)c2cc3cc(Br)ccc3oc2=O)CC1`, for which the viability was 89.7% (inactive).
On the same count and under the same terms, then `Cc1cc(NC(=O)C2CC(c3ccc(F)cc3)=NO2)no1` (stereo not drawn), with 109% (inactive); and `Cc1nnc(NC(=O)CSc2nnc(Cc3cccn3C)n2-c2cccc(C(F)(F)F)c2)s1`, with 94% (inactive); and `O=C(c1cncc(Br)c1)N1CCN(c2ccc(N3CCOCC3)nn2)CC1`, with 98.5% (inactive).
For `Cc1nnc2ccc(N3CCN(C(=O)c4ccccc4)CC3)nn12`, the viability was 95.2% (inactive).
